Cruzain Triton: qHTS Assay for Promiscuous and Specific Inhibitors of Cruzain (with detergent) | purified cruzain, Z-FR-AMC fluorescence, 0.01% Triton | Potency, µM, for the others: max response, negative = inhibition, hits mostly inhibitors | AID 1478, 2009 | Cruzipain (Trypanosoma cruzi), P25779 | hit rate 0.43% among 200,000;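 also: plate controls were neutral wells for no effect and buffer without enzyme for full effect; nearly all actives have a fitted effect of over 40% in size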
Target sequence (P25779 123-467 limits assumed): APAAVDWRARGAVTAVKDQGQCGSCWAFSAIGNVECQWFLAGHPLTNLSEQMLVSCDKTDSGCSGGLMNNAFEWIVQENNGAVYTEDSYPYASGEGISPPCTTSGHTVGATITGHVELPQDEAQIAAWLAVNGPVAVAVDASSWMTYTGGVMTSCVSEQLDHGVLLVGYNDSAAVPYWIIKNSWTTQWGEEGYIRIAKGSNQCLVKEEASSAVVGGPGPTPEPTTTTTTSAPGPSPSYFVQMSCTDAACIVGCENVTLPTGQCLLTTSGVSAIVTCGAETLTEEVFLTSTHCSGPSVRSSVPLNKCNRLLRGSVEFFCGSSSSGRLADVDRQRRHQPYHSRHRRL
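Cruzain (1.5 nM) preincubated 15 min at RT with compound in 100 mM sodium acetate pH 5.5, 5 mM DTT, 0.01% Triton X-100. Reaction started with 2 uM Z-FR-AMC; AMC fluorescence (ex 360/em 450 nm) change over 60 s gave rate.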
FBPA Giardia inh: qHTS Assay for Inhibitors of Fructose-1,6-bisphosphate Aldolase from Giardia Lamblia | purified Giardia FBPA | hit rate 0.71% among 290,000 | A8B2U2 | Potency, µM (top dose mostly 59.6 µM), inactives show at the top dose activity, negative = inhibition, usual class: inhibitors; also: nearly all actives have a fitted effect of over 55% in size
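Giardia FBPA (40 nM reagent) was preincubated 10 min at RT with compound (up to 57.5 uM final), then substrate plus GAPDH/TPI/NAD/arsenate coupling system with diaphorase/resazurin was added; resorufin fluorescence (525/598 nm) was read after 20 min.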
Cruzain noTriton: qHTS Assay for Promiscuous and Specific Inhibitors of Cruzain (without detergent) | purified cruzain, Z-FR-AMC fluorescence, no detergent | Potency, µM, for the others: max response, negative = inhibition, hits mostly inhibitors | hit rate 2.3% among 200,000;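 also: plate controls were enzyme without inhibitor for no effect and buffer without enzyme for full effect; nearly all actives have a fitted effect of over 40% in size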
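Detergent-free condition (0.00005% Triton X-100) in acetate buffer pH 5.5 with DTT. 1.5 nM enzyme and compound were pre-mixed 15 min, then 2 uM Z-FR-AMC substrate added; reaction progress from fluorescence change between first and third reads (60 s).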
An asterisk follows results filed as active; ? = inconclusive; . = not tested or not shown; [ ] = dose if it differs, or a comment. The full list was thinned out, with hits kept by preference. Calls follow the shape of the dose curve; as a rule, active = well fitted curve in the direction sought with a large enough effect; inconclusive = small, poorly fitted or top-dose-only effect, or another doubt; inactive = no such curve, though single readings can be large; an effect the other way counts as inactive or inconclusive. Unless noted, % is scaled to controls: 0 for no effect and ±100 for the full control effect; potency is read from the fitted curve at half-maximal effect.

SMILES	Cruzain Triton	FBPA Giardia inh	Cruzain noTriton
C#CCOCCOCCOCCNc1nc(N2CCN(C(=O)Cn3cc(CCCN=C(N)N)nn3)CC2)nc(N2CCN(C(=O)[C@H]([C@@H](C)CC)n3cc(CCCN=C(N)N)nn3)CC2)n1	25µM*	26%	20µM*
CCC(CC)C(=O)Nc1cc(-c2cccc(C)c2)nn1-c1ccccc1	-3%	.	3%
Cc1ccc(CNC(=O)Cn2c3ncccc3c(=O)n2-c2ccc(C)cc2)cc1	-11%	.	5%
Cc1cccc(NC(=S)N(Cc2cccs2)Cc2cc3cc(C)cc(C)c3[nH]c2=O)c1	-3%	9%	25µM*
COc1ccc(S(=O)(=O)n2nc(OC(=O)c3ccco3)cc2N)cc1	13µM*	3%	20µM*
COc1ccccc1CNc1ccc(-c2nc(C)no2)cc1[N+](=O)[O-]	-4%	.	20µM*
CC(C)CC(NC(=O)c1ccc(Cl)cc1)C(=O)OCC(=O)c1ccc2c(c1)NC(=O)CO2 (stereo not drawn)	-20%	-3%	20µM*
CCCCC(=O)Nc1ccc(C(=O)Nc2ccc(OC)cc2[N+](=O)[O-])cc1	2%	6%	16µM*
CCOc1ccc(CNC(=O)CCCn2nc(C)c3sc4ccccc4c3c2=O)cc1	-7%	.	20µM*
CSCC[C@H](NC(=O)[C@@H]1CCCN1C(=O)CNC(=O)[C@H](CCCCN)NC(=O)[C@H](Cc1cnc[nH]1)NC(=O)[C@H](CO)NC(=O)[C@H](CC(C)C)NC(=O)[C@H](CCCN=C(N)N)NC(=O)[C@@H]1CCCN1C(=O)[C@H](CCCN=C(N)N)NC(=O)[C@@H]1CCC(=O)N1)C(=O)N1CCC[C@H]1C(=O)N[C@@H](Cc1ccccc1)C(=O)O	.	8%	.
CCC(C)(C)OC	2%	.	1%
O=C(CO)N/N=C/c1cccc(Cl)c1Cl	-4%	3%	1%
COc1cccc(C2CC(c3cccs3)=NN2C(=O)CCC(=O)O)c1OC (stereo not drawn)	.	9%	.
C[C@H](C(=O)c1ccccc1)C(c1ccccc1)N1CCOCC1 (stereo partly drawn)	5%	.	10%
CN1CCC[C@@H]1c1cccnc1.O=C(O)c1ccccc1O.O=C([OH2+])c1ccccc1O.O=C([OH2+])c1ccccc1O.O=C([OH2+])c1ccccc1O.[Cu]	-1%	.	14%
CCOc1ccccc1-c1ccc(C(=O)O)o1	-10%	26%[136 µM]	-10%
NS(=O)(=O)c1cc2c(cc1Cl)=NC(CCC(=O)O)=NS=2(=O)O	2%	.	-1%
CC(C)c1ccc(NC(=O)CSc2nc3c(c(=O)[nH]2)CCC3)cc1	2%	-2%	13µM*
N#Cc1c(NC(=S)NC(=O)c2ccccc2)sc2c1CCCC2	-3%	-1%	-24%
COc1cccc(NC(=O)Nc2ccc3nc(N4CCN(C)CC4)cc(C)c3c2)c1	0%	.	-3%
CCc1ccc(OCC2c3cc(OC)c(OC)cc3CCN2C(=O)c2ccc(S(=O)(=O)N3CCCC3)cc2)cc1 (stereo not drawn)	0%	.	13%
CCOC(=O)c1cc(-c2ccc(C)cc2)n(CCC(=O)Nc2nc3c(C)cccc3s2)c1C	1%	.	?
C=C(CO)C1Cc2c(ccc3c2OC2COc4cc(OC)c(OC)cc4C2C3=O)O1 (stereo not drawn)	-6%	-5%	?
CCOc1cccc2oc(-c3ccccc3Cl)cc(=O)c12	0%	1%[89.2 µM]	1%
O=c1cnc2cncnc2n1Cc1ccc(F)cc1	1%	3%	2%
SMILES	Cruzain Triton	FBPA Giardia inh	Cruzain noTriton
[Cl][Pd][Cl].[S-]C1=C2N=CN[C-]2[NH+]=C[N-]1.[S-]c1ncnc2[nH]cnc12	6%	.	1%
COc1ccccc1N1CCN(C(=O)c2cc3c(=O)n(Cc4ccco4)ccc3nc2C)CC1	-2%	.	?
O=C(N/N=C\C=C\c1ccc2c(c1)OCO2)C1COc2cc3ccccc3cc2O1 (stereo not drawn)	-7%	2%	25µM*
N#CCC(=N)N1CCN(c2ccc(F)cc2)CC1	.	-6%	.
Cc1cc(C)cc(-n2cnc3cc(C(=O)NCCc4ccccc4)ccc32)c1	-2%	.	10%
Cc1[nH]n(-c2ncc(-c3ccccc3)s2)c(=O)c1C(c1ccc(Cl)cc1)C(C#N)C#N (stereo not drawn)	?	14%	13µM*
Cc1ccc(-n2c(N)c(C(=O)N3CCCCC3)sc2=S)cc1	-2%	-4%	12%
O=C(Nc1ccc([N+](=O)[O-])cc1)c1cn(-c2ccccc2)nc1-c1cc2ccccc2o1	-3%	4%	7.9µM*
CO[Si](CCCNCCC[Si](OC)(OC)OC)(OC)OC	0%	.	-2%
Brc1ccc(-c2ccc(CNCCSc3nnnn3-c3ccccc3)o2)cc1	-12%	.	-12%
O=S(=O)(c1ccc(Br)cc1)c1nc(-c2ccco2)oc1NCC1CCCO1 (stereo not drawn)	.	-6%	.
COc1ccc(C2CC(c3cccs3)=NN2C(=O)CSc2nc3c(cnn3-c3ccccc3)c(=O)[nH]2)cc1 (stereo not drawn)	-9%	11%	32µM*
